# Bioassay records: PubChem BioAssay, Broad Institute
# Not all results are given here.
# aSyn 5UTR act: Activators via SNCA 5'UTR binding, MLPCN; alpha-synuclein 5'UTR reporter, activators screen; activity score, % (tested at 7.5 µM), hits read low; hit rate 7.1% among 300,000; in the data active = activity score below about -60%
# * hit, by the source's call.
SMILES,aSyn 5UTR act
COc1ccc(C2Nc3ccccc3C(=O)N2c2ccc(C)cc2)cc1Cn1cc([N+](=O)[O-])cn1 (stereo not drawn),-87*
Cc1ccc2nc(NC(=O)CSCC(=O)OCC(=O)c3ccc(Br)cc3)sc2c1,83
Cc1ccc(-c2csc(NC(=O)c3ccno3)n2)cc1,-128*
CC(=O)Nc1cc[n+](C(C)C(=O)c2ccc(Cl)cc2)cc1 (stereo not drawn),51
Oc1ccc(/C=C/c2ccc3ccccc3n2)cc1,90
CCOC(=O)/C(C#N)=C1/C=CN(c2ccccc2)C=N1,-79*
O=C(CCS(=O)(=O)c1cccs1)NC1CCCCCC1,-139*
O=C(Nc1ccc2c(c1)OCO2)NC1(C(F)(F)F)Oc2ccccc2O1,-96*
Cc1ccc(-c2csc(NC(=O)c3cccc(S(=O)(=O)N4CCN(C)CC4)c3)n2)cc1,-66*
Cc1cccc(C2NC(=O)c3c(sc(C)c3C)N2)c1O (stereo not drawn),-87*
Cc1nc(N/N=C\c2ccc3c(c2)OCO3)sc1C,-128*
Cc1ccc(-c2nc3ccccc3c(=O)o2)cc1,-84*
Cc1ccc(C(=O)c2cc([N+](=O)[O-])ccc2N2CCCCC2)cc1,81
COc1ccc(CSc2nnc(-c3ccncc3)n2C)cc1F,-94*
CCc1nc2ccc(C(=O)O)cc2nc1CC,-63*
CCN1CC(O)=C(c2nc3ccccc3s2)C1=N,-70*
N#C/C(=C(/O)c1ccc(Cl)cc1)c1nc2ccccc2[nH]1,-67*
Cc1ccc(CNc2nc3ccccc3s2)s1,78
Cc1ccc(/C=C/C(=O)c2ccc(C)cc2)cc1,-150*
O=C(NC(=Nc1nc2ccccc2o1)NC(=O)c1ccccc1)c1ccccc1,-105*
CSc1ccc(-c2sc(Nc3ccccc3)n[n+]2-c2ccccc2)cc1,-98*
Cc1cccc(-c2noc(-c3ccccc3C(=O)NCc3ccco3)n2)c1,-62*
NNC(=O)c1[nH]c2ccc(Cl)cc2c1-c1ccccc1,77
Nc1nc(-c2cc(O)ccc2[N+](=O)[O-])cc(-c2ccccc2)c1[N+](=O)[O-],-120*
COc1ccc(-c2cc(C(=O)Nc3ccc(C)c(C)c3)no2)cc1,-124*
SMILES,aSyn 5UTR act
O=C(O)C(=O)/C(=C\c1cccc(Cl)c1)c1ccc2ccccc2n1,-80*
O=[N+]([O-])c1ccc(-c2nc(=S)c3c(o2)CCCC3)cc1,-106*
C/C(=N\NC(=O)c1nn(C)c(C)c1Br)c1ccc(NC(=O)c2ccccc2F)cc1,-69*
CCN(CC)C(=S)SCC(=O)c1ccc(F)cc1,-133*
Cc1ccccc1C(=O)NC(=S)Nc1ncccn1,-66*
Cc1ccc(NC(=O)c2c(Cl)nc3ccccn23)cc1,-153*
Cc1ccc(N(CC(=O)Nc2ccc3c(c2)OCCO3)S(C)(=O)=O)cc1,-99*
Cc1sc(=NC(=O)c2ccco2)n(C)c1-c1ccc(F)cc1,-113*
O=C(c1cc(-c2ccc(Cl)cc2)on1)N1CCCCCC1,-148*
Nc1ccc2c(c1)C(=O)C(=O)c1ccccc1-2,130
CC(C)(C)c1ccc(NC(=O)Nc2ccc(OCC(=O)N3CCOCC3)cc2)cc1,-72*
CCOc1ccc(C(=S)NC2CCCCC2)cc1,-100*
Cc1cc(NC(=O)/C=C/c2ccc(Br)cc2)no1,-74*
CCOc1ccc(-c2nc(-c3ccccc3)no2)cc1OCC,-137*
Cc1cc(OCCN2CCOCC2)ccc1Cl,-76*
Cc1ccc2nc3c(nc2c1)-c1ccccc1C3=O,-65*
NC(=O)Nc1ccc2c(c1)OCCO2,-113*
COc1ccc2[nH]c3c(NCc4ccco4)ncnc3c2c1,-113*
N#Cc1cnc(Nc2nc3ccccc3o2)nc1-c1ccccc1,-72*
N/C(=N\OC(=O)COc1ccccc1)c1ccncc1,-82*
O=C(NC(=O)c1ccccc1)NC1(C(F)(F)F)OCCO1,-113*
O=C(NC(=S)Nc1ccccc1[N+](=O)[O-])c1ccccc1Cl,-94*
COc1cccc(NC(=O)c2ccccc2Br)c1,-106*
CCCCNC(=O)C1CC(c2cccc([N+](=O)[O-])c2)=NO1 (stereo not drawn),-171*
Cc1ccc(SCC(=O)Nc2cccc(C)c2)cc1,-135*
SMILES,aSyn 5UTR act
Cc1cc(Br)ccc1NC(=O)CNC(=O)Cn1ncc(Cl)c(Cl)c1=O,63
CN(Cc1cccnc1)C(=O)c1cc(COc2ccc3c(c2)CCCC3)on1,-127*
COc1ccccc1NC(=O)COc1ccc(CO)cc1Cl,-151*
CC(=O)Nc1c(C(=O)Nc2ccc3c(c2)OCO3)oc2ccccc12,-88*
COCCCNC(=O)COC(=O)c1ccc(-c2nc3ccccc3s2)s1,-68*
COc1cc(O)c2c(=O)c(-c3ccc(O[C@@H]4O[C@H](CO)[C@@H](O)[C@H](O)[C@H]4O)cc3)coc2c1,-155*
NC(=O)COC(=O)c1ccccc1Nc1ccc(SC(F)F)cc1,-82*
CCOC(=O)c1nn(-c2ccc(C)cc2)cc1C(=O)c1ccccc1,-120*
O=C(Nc1ccc(Cl)cc1)Nc1ccc2c(c1)OCO2,-134*
c1ccc(-c2cc3ccccc3[nH]2)cc1,-139*
COCCCn1c(SCC(=O)Nc2ccc(C(C)=O)cc2)nc2ccccc2c1=O,-84*
